Results reported in the supplement of paper PMC6555819.

Key:
Experiment in all cases: PBM binding z-score (relative to random genomic background probes); higher = stronger binding; sequences stand for … in GC…GCGATTGACAGCGTAGAATGAAGG
[1] = test system: RARb homodimer (NR concentration 270 nM)
How it was run: (§1)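 Custom Agilent 4×180K protein-binding microarrays carried double-stranded probes, each with a 34-nt variable region. These regions held direct-repeat seeds, single-nucleotide variants, half-site ablations and random human genomic background sequences. Ligand-free nuclear receptor dimers were incubated on the arrays for 1 h, antibodies against each partner (one per run) detected binding, and scanned fluorescence was regression-normalized. Binding z-scores take the random background probes as reference.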

[2] = test system: RARg:RXRa (NR concentration 270 nM, RXRa partner concentration 90 nM)
How it was run: as §1

[3] = test system: RARg homodimer (NR concentration 270 nM)
How it was run: as §1

[4] = test system: RXRa DBDmut IVT, anti-RXR (DBD mutation: RXRa K156A/R161A, NR concentration 90 nM)
How it was run: as §1

[5] = test system: RXRa homodimer (NR concentration 180 nM)
How it was run: as §1

[6] = test system: THRa:RXRa (NR concentration 90 nM, RXRa partner concentration 90 nM)
How it was run: as §1

[7] = test system: THRa homodimer (NR concentration 90 nM)
How it was run: as §1

[8] = test system: VDR homodimer (NR concentration 270 nM)
How it was run: as §1

| Sequence | PBM binding z-score [1] | PBM binding z-score [2] | PBM binding z-score [3] | PBM binding z-score [4] | PBM binding z-score [5] | PBM binding z-score [6] | PBM binding z-score [7] | PBM binding z-score [8] |
| --- | --- | --- | --- | --- | --- | --- | --- | --- |
| ATATGTAGGTTAGCAGGGGTCATTCAGACTAGGC | 4.08 | 5.19 | 3.61 | 1.99 | 6.36 | 4.61 | 1.78 | 5.34 |
| TCTAGATGGTCACGGAGGTCACACACGACGGGTA | 4.54 | 4.93 | 4.89 | 0.905 | 5.34 | 3.85 | 2.6 | 3.63 |
| CAAACTAGGTCAACGTCAAAGTCGGTTTGTGCCA | 3.56 | 4.05 | 4.97 | 1.68 | 2.9 | 3 | 1.02 | 1.07 |
| TCCTATAGGTAAATGCTAGGTGAAAGTCCGATCT | 0.372 | 0.374 | 0.00496 | 1.14 | 0.554 | 1.55 | 0.305 | -0.299 |
| ACTATTAGTTGAGACGAGGGAAACCGATAGGTTG | -0.559 | 0.157 | 0.307 | 0.505 | 0.0988 | 0.35 | -0.716 | 0.415 |
| ATATGTAGGCTAGCTGGGGTCATTCAGACTAGGC | 3.02 | 3.59 | 1.99 | 1.43 | 4.96 | 4.2 | 2.76 | 3.63 |
| TCTGCTAGGTCAACGATGGTCAGCAAATCTGCTA | 3.35 | 3.94 | 5.26 | 0.984 | 2.45 | 3.17 | 0.756 | -0.402 |
| GATGCTAGGTCAGGTTGGTCAGCTAACGGGTACG | 3.1 | 2.37 | 3.92 | 0.468 | 1.16 | 1.92 | 0.898 | 0.958 |
| TCTGCTAGGTCAGTGGGTCAGCTAACGAGCTGCC | 3.84 | 3.92 | 4.5 | 0.404 | 2.23 | 1.94 | 0.337 | -0.31 |
| ACTATAAGTTGACTTAGGGCAACCGATACGACGC | 1.03 | 1 | 1.11 | 0.718 | 0.692 | 2.4 | 0.322 | 0.647 |
| TCATATAGGTAAACAGGTGAACGTCCGTAAGTTA | 0.948 | 0.887 | 0.712 | 1.31 | 1.28 | 1.12 | 0.353 | 0.243 |
| CAGCCTAGGTCAGGGCCTGTATAGGAGGAACGTT | 2.38 | 2.68 | 3.88 | -0.731 | 1.46 | 1.88 | -0.108 | -0.924 |
| CCGAGTAGGTTATGGAGCATTCAGGCAACGGTGA | 0.461 | 0.362 | 0.489 | 0.355 | 0.308 | 0.145 | 0.277 | 0.244 |
| TAGCATAGGTCATTCAGGGGCCAGTATAGAAAGC | 3.72 | 7.38 | 5.09 | 1.83 | 5.02 | 3.87 | -0.317 | 0.876 |
| TCTTGTAGATCAAACGTTAAGAAAGCCGAAGCCT | -0.779 | -0.146 | -0.238 | 0.749 | 0.138 | -0.412 | -0.567 | -0.573 |
| GCTATTTGGTCAGTAAAAGGTCACACACCGGTCG | 5.41 | 5.36 | 4.76 | 0.964 | 5.44 | 3.91 | 2.43 | 2 |
| CCTTACGGGTCACTCCAGGTTATAGCATCGGAGT | 3.23 | 4.39 | 4.35 | 1.5 | 4.36 | 4.89 | 0.826 | 1.69 |
| CCTACTGGGCCATTCAGAAGTCATTGATCATATG | -0.105 | 0.0962 | 0.226 | -0.00725 | -0.479 | -0.404 | -0.643 | -0.285 |
| AACTCTAGGTAAAGTTCAGTGAAAGATCGATAGA | 2.3 | 1.97 | 2.32 | 1.44 | 1.19 | 0.938 | -0.396 | 1.64 |
| GCTAGGAGGACAAGGTCAGAGCTTTGTCCGTAGA | 3.1 | 3 | 3.49 | 0.861 | 2.29 | 2.83 | 1.21 | 0.639 |
| TCAGATAGGTAAATGCTAGGTGAAAGTCCGATCT | 0.292 | 0.258 | 0.0345 | 1.06 | 0.464 | 1.22 | -0.0517 | -0.287 |
| GCGGCTAGGTCAACTGATGGTCAGCTAAAGCTCG | 3.7 | 5.19 | 5.19 | 1.17 | 2.84 | 2.95 | 0.698 | -0.00796 |
| TCATATAGGTAATACTGGTGAAAGTCGGCATCTA | -0.0217 | 0.407 | 0.265 | 1.59 | 0.819 | 0.113 | -0.05 | 0.596 |
| CGTCCCAGGTCAAGGTCAGTGAAAGAGACTCGAA | 4.62 | 5.74 | 6.29 | 2.55 | 5.19 | 4.18 | 3.61 | 2.6 |
| AGTATGAGGTTATACGTAGATCAGGGAAGAAAGT | 0.828 | 1.81 | 1.26 | 1.67 | 2.18 | 2.4 | 0.869 | 0.823 |
| CCTAGTGGGTCAAGGTCACACACGCTATAGGTAC | 4.58 | 5.74 | 6.11 | 1.58 | 5.6 | 4.22 | 3.74 | 3.44 |
| CCTGCTAGGTCAGTGGTCAGCTAAAGCAGCTCGC | 2.63 | 2.56 | 3.82 | 0.821 | 0.693 | 1.51 | 0.454 | -0.319 |
| GATACAGGGTCAGCTGGAGGCCAGAGTATGGAAA | 3.23 | 6.73 | 5.23 | 1.38 | 4.35 | 3.16 | 0.136 | 0.57 |
| ACTATGAGTTGACTTAGGGCAACCGATACGACGC | 1.06 | 1.07 | 1.2 | 1.49 | 0.819 | 2.22 | 0.414 | 1.26 |
